Records with an inconclusive call do not appear. A call without a number means that no potency is given here. The source made the active and inactive calls. The call rests on the fitted dose curve.
experiment: Primary qHTS for Huh7 cytotoxicity: counterscreen for inhibitors of MERS-S pseudotyped particle cell entry (AID 1479147); conditions: cell viability read-out; series mostly up to 57.1 µM

Which Potency does the source give for `Oc1ccc(C(O)CNCCCCCCNCC(O)c2ccc(O)c(O)c2)cc1O` (stereo not given) here?
Its Potency is “inactive”.

For `CC(O)COc1ccccc1` (stereo not given), which Potency is on record?
Its Potency is “inactive”.

With `Nc1ccc(C(=O)NCC(=O)O)cc1` as the molecule, how does the Potency read?
Its Potency is “inactive”.

Which Potency does the source give for `C=CCCCCCCCCC(=O)O` here?
The Potency was “inactive”.

Which Potency does the source give for `O=C1c2cccc(O)c2C(=O)c2c(O)cccc21` here?
Its Potency is “inactive”.

For `CN(CCCN1c2ccccc2CCc2ccccc21)CC(=O)c1ccc(Cl)cc1`, which Potency is on record?
The Potency was “inactive”.

For `C#C[C@]1(O)CC[C@H]2[C@@H]3CCC4=CC(=O)CC[C@@H]4[C@H]3CC[C@@]21C`, which Potency is on record?
Its Potency is “inactive”.

With `C[N+](C)(C)CCOC(=O)CCC(=O)OCC[N+](C)(C)C` as the molecule, how does the Potency read?
The Potency was “inactive”.

For `CC(=O)/C=C/C=C1/C2CCC(C2)C1(C)C` (stereo not given), which Potency is on record?
The Potency was “inactive”.

Which Potency does the source give for `NC(=O)C1(N2CCCCC2)CCN(CCCC(=O)c2ccc(F)cc2)CC1` here?
The Potency was “inactive”.

Which Potency does the source give for `Nc1c(CC(=O)O)cccc1C(=O)c1ccc(Br)cc1` here?
The Potency was “inactive”.

For `C[C@H]1C[C@H]2[C@@H]3CCC4=CC(=O)C=C[C@]4(C)[C@H]3C(=O)C[C@]2(C)[C@@]1(O)C(=O)CO`, which Potency is on record?
Its Potency is “inactive”.

Which Potency does the source give for `OC[C@H]1O[C@@H](O[C@@H]2[C@@H](CO)O[C@](O)(CO)[C@H]2O)[C@H](O)[C@@H](O)[C@H]1O` here?
Its Potency is “inactive”.

For `CC(=O)N[C@H]1[C@H]([C@H](O)[C@H](O)CO)OC(C(=O)O)=C[C@@H]1N=C(N)N`, which Potency is on record?
Its Potency is “inactive”.

With `CCN(CC)C(=O)c1cccc(C)c1` as the molecule, how does the Potency read?
The Potency was “inactive”.

With `CCC1Nc2cc(Cl)c(S(N)(=O)=O)cc2S(=O)(=O)N1` (stereo not given) as the molecule, how does the Potency read?
The Potency was “inactive”.

Which Potency does the source give for `CC(=O)N(CC(O)CN(C(C)=O)c1c(I)c(C(=O)NCC(O)CO)c(I)c(C(=O)NCC(O)CO)c1I)c1c(I)c(C(=O)NCC(O)CO)c(I)c(C(=O)NCC(O)CO)c1I` (stereo not given) here?
The Potency was “inactive”.

Which Potency does the source give for `COCCc1ccc(OCC(O)CNC(C)C)cc1` (stereo not given) here?
The Potency was “inactive”.

Which Potency does the source give for `COCc1c(C(C)C)nc(C(C)C)c(/C=C/[C@@H](O)C[C@@H](O)CC(=O)O)c1-c1ccc(F)cc1` here?
Its Potency is “inactive”.

Which Potency does the source give for `C[C@@H]1C[C@H]2[C@@H]3CCC4=CC(=O)C=C[C@]4(C)[C@@]3(F)[C@@H](O)C[C@]2(C)[C@H]1C(=O)CO` here?
Its Potency is “inactive”.

Which Potency does the source give for `c1ccc(CN(CC2=NCCN2)c2ccccc2)cc1` here?
The Potency was “inactive”.

With `NCCc1cnc[nH]1` as the molecule, how does the Potency read?
Its Potency is “inactive”.

experiment: Primary qHTS for inhibitors of MERS-S pseudo-typed particle cell entry (AID 1479149); conditions: MERS-S pseudotyped particle entry, luciferase; series mostly up to 57.1 µM; further: nearly all actives have a fitted effect of over 60% in size

Which Potency does the source give for `CCCc1cc(C(N)=S)ccn1` here?
The Potency was “inactive”.

For `Cc1cccc(C)c1NC(=O)C(C)N` (stereo not given), which Potency is on record?
Its Potency is “inactive”.

Which Potency does the source give for `C#C[C@]1(OC(C)=O)CC[C@H]2[C@@H]3CCC4=C/C(=N/O)CC[C@@H]4[C@H]3CC[C@@]21CC` here?
Its Potency is “inactive”.

For `C[C@H]1C[C@H]2[C@@H]3CCC4=CC(=O)C=C[C@]4(C)[C@@]3(Cl)[C@@H](O)C[C@]2(C)[C@@]1(O)C(=O)CO`, which Potency is on record?
Its Potency is “inactive”.

With `CCOc1ccc(NC(C)=O)cc1` as the molecule, how does the Potency read?
The Potency was “inactive”.

For `CC(C)=CCOc1ccc(/C=C/C(=O)c2ccc(OCC=C(C)C)cc2OCC(=O)O)cc1`, which Potency is on record?
The Potency was “inactive”.

For `NCCc1ccc(O)c(O)c1`, which Potency is on record?
Its Potency is “inactive”.

Which Potency does the source give for `O=C(O)CCNC(=O)c1ccccc1` here?
The Potency was “inactive”.

Which Potency does the source give for `OC[C@@H](O)[C@H](O)[C@H](O)[C@@H](O)CO` here?
Its Potency is “inactive”.

Which Potency does the source give for `CC(C)c1cc2c(cc1S(=O)(=O)O)[C@@]1(C)CCC[C@@](C)(C(=O)O)[C@@H]1CC2` here?
The Potency was “inactive”.

With `C/C(=C(/OCCOc1ccc(Cl)cc1)c1ccc(Cl)cc1Cl)n1ccnc1` as the molecule, how does the Potency read?
The Potency was “inactive”.

Which Potency does the source give for `COc1cccc(N(C)C(=S)Oc2ccc3c(c2)CCCC3)n1` here?
Its Potency is “inactive”.

For `CNC(=O)c1c(I)c(NC(=O)CCCCC(=O)Nc2c(I)c(C(=O)O)c(I)c(C(=O)NC)c2I)c(I)c(C(=O)O)c1I`, which Potency is on record?
The Potency was “inactive”.

With `CC(=O)OCC(=O)[C@@]12N=C(C)O[C@@H]1C[C@H]1[C@@H]3CCC4=CC(=O)C=C[C@]4(C)[C@H]3[C@@H](O)C[C@@]12C` as the molecule, how does the Potency read?
The Potency was “inactive”.

Which Potency does the source give for `O=C(OCC(COC(=O)c1cccnc1)(COC(=O)c1cccnc1)COC(=O)c1cccnc1)c1cccnc1` here?
The Potency was “inactive”.

Which Potency does the source give for `CC(=O)OCC(=O)[C@@]1(O)CCC2C3CCC4=CC(=O)CC[C@]4(C)C3[C@@H](O)C[C@@]21C` (stereo not given in full) here?
The Potency was “inactive”.

With `Oc1ccc(C(O)CNCCCCCCNCC(O)c2ccc(O)c(O)c2)cc1O` (stereo not given) as the molecule, how does the Potency read?
The Potency was “inactive”.

Which Potency does the source give for `CC(O)COc1ccccc1` (stereo not given) here?
Its Potency is “inactive”.

With `Nc1ccc(C(=O)NCC(=O)O)cc1` as the molecule, how does the Potency read?
The Potency was “inactive”.

For `C=CCCCCCCCCC(=O)O`, which Potency is on record?
Its Potency is “inactive”.

For `O=C1c2cccc(O)c2C(=O)c2c(O)cccc21`, which Potency is on record?
The Potency was “inactive”.

For `CN(CCCN1c2ccccc2CCc2ccccc21)CC(=O)c1ccc(Cl)cc1`, which Potency is on record?
The Potency was “inactive”.

Which Potency does the source give for `C#C[C@]1(O)CC[C@H]2[C@@H]3CCC4=CC(=O)CC[C@@H]4[C@H]3CC[C@@]21C` here?
The Potency was “inactive”.

Which Potency does the source give for `C[N+](C)(C)CCOC(=O)CCC(=O)OCC[N+](C)(C)C` here?
Its Potency is “inactive”.

Which Potency does the source give for `CC(=O)/C=C/C=C1/C2CCC(C2)C1(C)C` (stereo not given) here?
The Potency was “inactive”.

For `NC(=O)C1(N2CCCCC2)CCN(CCCC(=O)c2ccc(F)cc2)CC1`, which Potency is on record?
The Potency was “inactive”.

Which Potency does the source give for `Nc1c(CC(=O)O)cccc1C(=O)c1ccc(Br)cc1` here?
Its Potency is “inactive”.

Which Potency does the source give for `C[C@H]1C[C@H]2[C@@H]3CCC4=CC(=O)C=C[C@]4(C)[C@H]3C(=O)C[C@]2(C)[C@@]1(O)C(=O)CO` here?
Its Potency is “inactive”.

Which Potency does the source give for `OC[C@H]1O[C@@H](O[C@@H]2[C@@H](CO)O[C@](O)(CO)[C@H]2O)[C@H](O)[C@@H](O)[C@H]1O` here?
The Potency was “inactive”.

For `CC(=O)N[C@H]1[C@H]([C@H](O)[C@H](O)CO)OC(C(=O)O)=C[C@@H]1N=C(N)N`, which Potency is on record?
The Potency was “inactive”.

For `CCN(CC)C(=O)c1cccc(C)c1`, which Potency is on record?
The Potency was “inactive”.

For `CCC1Nc2cc(Cl)c(S(N)(=O)=O)cc2S(=O)(=O)N1` (stereo not given), which Potency is on record?
Its Potency is “inactive”.

Which Potency does the source give for `CC(=O)N(CC(O)CN(C(C)=O)c1c(I)c(C(=O)NCC(O)CO)c(I)c(C(=O)NCC(O)CO)c1I)c1c(I)c(C(=O)NCC(O)CO)c(I)c(C(=O)NCC(O)CO)c1I` (stereo not given) here?
Its Potency is “inactive”.

With `COCCc1ccc(OCC(O)CNC(C)C)cc1` (stereo not given) as the molecule, how does the Potency read?
Its Potency is “inactive”.

Which Potency does the source give for `COCc1c(C(C)C)nc(C(C)C)c(/C=C/[C@@H](O)C[C@@H](O)CC(=O)O)c1-c1ccc(F)cc1` here?
The Potency was “inactive”.

With `C[C@@H]1C[C@H]2[C@@H]3CCC4=CC(=O)C=C[C@]4(C)[C@@]3(F)[C@@H](O)C[C@]2(C)[C@H]1C(=O)CO` as the molecule, how does the Potency read?
The Potency was “inactive”.

For `c1ccc(CN(CC2=NCCN2)c2ccccc2)cc1`, which Potency is on record?
The Potency was “inactive”.

For `NCCc1cnc[nH]1`, which Potency is on record?
The Potency was “inactive”.
